Test results: PubChem BioAssay

Target: Streptavidin (Streptomyces avidinii) (UniProt P22629)
Test: compounds binding control protein streptavidin – biophysical, small-molecule microarray, 635/667 nm fluorescence, artefact control for SMM compound annotation, primary screen (AID 1147);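 also: signal reflects streptavidin binding to arrayed compounds as a control protein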
Conditions: higher = more signal

Sequence of Streptavidin (Streptomyces avidinii) (P22629 whole entry, looked up): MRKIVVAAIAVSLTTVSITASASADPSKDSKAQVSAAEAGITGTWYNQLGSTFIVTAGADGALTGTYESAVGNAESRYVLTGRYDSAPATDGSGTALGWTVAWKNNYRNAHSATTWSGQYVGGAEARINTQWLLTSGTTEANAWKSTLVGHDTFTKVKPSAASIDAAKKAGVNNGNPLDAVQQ

Structure (SMILES)	composite z-score
CO[C@H]1COC(=O)CC=C[C@H](C)[C@@H](OC)COC(=O)CC=C[C@@H]1C	-0.538
COCCOC(=O)N1C(=O)[C@@]2(c3cc(C#CCCO)ccc31)[C@H](C(=O)N1CCCCCCC1)[C@H]1C(=O)O[C@H](c3ccccc3)[C@H](c3ccccc3)N1[C@@H]2c1ccc(O)cc1	1
Cc1ccc(N2C(=O)c3ccccc3[C@@H](C(=O)NCc3ccccc3)[C@@H]2c2ccc(CO)cc2)nc1	-0.524
CC(=O)NCCCC[C@@H]1NC(=O)[C@@H]2C[C@H](C(=O)NCCCCCNC(=O)CS)[C@H](c3ccc(O)cc3)N2C1=O	-0.654
O=C(CS)NCCCCCNC(=O)[C@H]1C[C@H]2C(=O)N3CCC[C@H]3C(=O)N2[C@H]1c1ccc(O)cc1	-1.13
C[C@@H]1CC[C@H]2C(=O)N3CCC[C@H]3C(=O)N2[C@H]1c1ccc(Br)cc1	1.98
O=C1O[C@@H](c2ccccc2)[C@@H](c2ccccc2)N2[C@@H](c3ccc(O)cc3)[C@]3(C(=O)Nc4ccc(C#CC5(O)CCCCCC5)cc43)[C@@H](C(=O)Nc3nc4ccccc4s3)[C@H]12	1.99
C[N+](C)(C)CCCC[C@@H]1NC(=O)[C@H]2C[C@@H](C(=O)NCc3ccc(F)cc3)[C@@H](c3cccc(OCCO)c3)N2C1=O	-0.326
CO[C@H]1COC(=O)[C@H](Cc2ccccc2)NC(=O)CC=C[C@@H](C)[C@H](OC)COC(=O)CC=C[C@@H]1C	-0.129
COC(=O)c1c(CC[C@@H](CO)NC(=O)N[C@H](Cn2cc(-c3cncn3C)nn2)C(C)C)oc(C(C)=O)c1C(=O)OC	0.341
